An excerpt weighted towards active compounds, which were near 2.3% of everything screened.
SENP8 block-1 = inhibitors of human SENP8 protease. hit rate 1.2% among 330,000. inhibition, % at 10 µM. purified SENP8, Z-RLRGG-aminoluciferin cleavage, luminescence. Q96LD8; in the data active = inhibition above about 50%
LGR2 inh = Drosophila LGR2 receptor signaling inhibition; HEK293 LGR2, CRE-luciferase, bursicon-stimulated, 4 h; inhibition, % at 9.99 µM; hit rate 0.35% among 380,000; AID 720647;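 active = drop in luminescence signal, shown as inhibition above about 50% in the replicate tests, limit read from the data, passing the limit was not always enough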;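 also: agonist challenge used bursicon conditioned medium at about half maximal strength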
SENP6 inh = SENP6 protease inhibition; hit rate 1.8% among 330,000; inhibition, % at 10 µM; Q9GZR1; AID 2599; Recombinant SENP6 catalytic domain, aminoluciferin luminescence;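 active = inhibition above about 50% at the single tested dose, limit read from the data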;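 also: plate controls were DMSO wells with enzyme for no effect and DMSO wells lacking enzyme for full effect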
HSP90 inh = inhibitors of HSP90 luciferase refolding in rabbit reticulocyte lysate; luciferase refolding luminescence, 3 h; inhibition, % at 5.6 µM; hit rate 0.91% among 290,000; AID 1789;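 active = inhibition above the screen-wide mean plus 3 SD, computed separately per campaign, cut at about 16% in these data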;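 also: 0% = DMSO wells and 100% = 60 µM geldanamycin wells; inhibitors lower the luminescence because luciferase stays unfolded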
SENP7 block = inhibitors of human SENP7 protease | Q9BQF6 | recombinant SENP7, Z-RLRGG-aminoluciferin luminescence, 40 min | inhibition, % at 5 µM | hit rate 1.5% among 330,000 | AID 434973;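 active = inhibition above about 50% at the single test dose, limit read from the data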;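 also: plate controls were DMSO with enzyme for no effect and no enzyme buffer wells for full effect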
SENP8 block-2 = blocks human SENP8 cleavage of Nedd8 substrate; hit rate 0.64% among 360,000; Q96LD8; AID 602440; recombinant SENP8, Nedd8 substrate fluorescence; inhibition, % at 20 µM; in the data active = inhibition mostly above about 40%, no sharp cut-off; inactive = mostly below about 27%
HSP90 confirm = HSP90 inhibition, confirmation assay; inhibition, % at 5.9 µM; rabbit reticulocyte lysate, luciferase refolding luminescence, 3 h; hit rate 64% among 2,300; shares compounds with HSP90 inh; in the data active = inhibition above about 18%;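 also: 0% = vehicle wells and 100% = reference inhibitor wells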
FLuc counter = counter-screen for HSP90 inhibitors: inhibitors of firefly luciferase. shares compounds with HSP90 inh. purified native firefly luciferase, luminescence. inhibition, % at 5.9 µM. hit rate 48% among 2,300. AID 1847;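 active = inhibition above the mean inhibition of all tested sample wells plus 3 SD, cut at about 10% in these data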;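 also: 0% = DMSO with luciferase and 100% = wells lacking luciferase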
Target sequence (P08659 whole entry, looked up): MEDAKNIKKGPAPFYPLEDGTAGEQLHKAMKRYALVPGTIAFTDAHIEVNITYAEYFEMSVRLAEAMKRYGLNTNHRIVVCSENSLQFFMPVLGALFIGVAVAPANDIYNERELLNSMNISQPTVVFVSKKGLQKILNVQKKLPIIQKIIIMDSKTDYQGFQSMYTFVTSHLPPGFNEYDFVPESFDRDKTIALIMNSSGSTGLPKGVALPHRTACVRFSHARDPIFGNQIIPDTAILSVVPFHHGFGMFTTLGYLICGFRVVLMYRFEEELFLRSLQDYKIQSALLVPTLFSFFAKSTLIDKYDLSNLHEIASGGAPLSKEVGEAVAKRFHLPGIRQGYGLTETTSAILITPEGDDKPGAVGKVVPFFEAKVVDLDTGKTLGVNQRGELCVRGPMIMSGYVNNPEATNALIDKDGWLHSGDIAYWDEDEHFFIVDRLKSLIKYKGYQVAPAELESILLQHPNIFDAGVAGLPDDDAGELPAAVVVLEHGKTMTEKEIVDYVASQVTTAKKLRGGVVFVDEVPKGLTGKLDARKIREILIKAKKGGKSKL
Active calls of the source: *; i = inactive; ? = inconclusive; . = not tested or not shown.

SMILES	SENP8 block-1	LGR2 inh	SENP6 inh	HSP90 inh	SENP7 block	SENP8 block-2	HSP90 confirm	FLuc counter
Cc1ccc(-c2nc3nc4ccccc4nc3n2Cc2ccco2)cc1	8	.	30	47*	4	-461	20*	0
CO[C@H]1CN(C)C(=O)c2ccc(NC(=O)Nc3ccccc3)cc2OC[C@@H](C)N(C(=O)CN(C)C)C[C@H]1C	.	-13	.	.	.	.	.	.
Cc1ccc(S(=O)(=O)N[C@H]2CC[C@@H](CCNC(=O)Nc3ccc(Cl)cc3)O[C@@H]2CO)cc1	.	18	.	.	.	.	.	.
Cc1cccc(-n2ncc3c(N4CCC5(CC4)OCCO5)ncnc32)c1	-13	-40	-14	.	-18	8	.	.
CCc1nnc(N/N=C/c2c(C)[nH]c3ccccc23)n1N	-7	24	6	75*	-6	19	-1	-3
C[C@@H]1CN([C@H](C)CO)S(=O)(=O)c2ccc(-c3ccccc3)cc2O[C@@H]1CN(C)C(=O)C1CCC1	.	0	.	.	.	.	.	.
COCC#Cc1cnc2c(c1)C(=O)N([C@H](C)CO)C[C@H](C)[C@@H](CN(C)C(=O)CN1CCOCC1)O2	.	-11	.	.	.	.	.	.
COc1ccccc1C#Cc1ccc2c(=O)c3ccccc3n(C)c2c1	-4	1	7	24*	-12	i	6	-11
CCC(=O)N(C)C[C@H]1Oc2ncc(/C=C/c3ccccc3)cc2C(=O)N([C@H](C)CO)C[C@@H]1C	.	-16	.	.	.	.	.	.
O=C(NC1CCC1)[C@H]1[C@H](CO)[C@H]2Cn3c(ccc(-c4ccncc4)c3=O)[C@H]2N1CCc1ccccc1	.	-2	.	.	.	.	.	.
O=C(Nc1cccnc1)c1ccc(C(=O)Nc2cccnc2)cc1	-2	12	2	1	5	12	.	.
C[C@@H]1CN([C@@H](C)CO)C(=O)c2cc(C#CC3CCCCC3)cnc2O[C@H]1CN(C)Cc1ccncc1	.	-6	.	.	.	.	.	.
CCCc1[nH]n(-c2nc3ccccc3s2)c(=O)c1C=NCCCOC	0	-5	-4	2	8	20	.	.
Cc1csc(SCC(=O)c2cc(C)n(Cc3cccs3)c2C)n1	11	.	48	65*	13	21	85*	81*
Cc1cc2ccccc2c(=O)n1CC(=O)NCC(=O)N(C)C1CCCCC1	-4	.	14	28*	3	-43	-7	-10
CC(C)(C)OC(=O)NCc1ccc(CNC(=O)c2nc[nH]c2C(=O)NCc2ccccc2)cc1	4	-5	-1	.	-7	8	.	.
CC(C)Oc1cccc(C(=O)NC(=S)Nc2ccccc2)c1	11	-44	46	23*	16	5	20*	8
CCN(CCO)c1ccc(N=Nc2cc(C)[nH]n2)cc1	-13	92*	4	57*	-5	26	76*	68*
CC(=O)NN1C(=O)/C(=C\c2ccc(Br)o2)SC1=S	9	.	-7	1	5	29	.	.
Cn1c(=O)c2ccccc2n(Cc2ccccc2Cl)c1=O	-9	0	4	28*	-9	-2	1	1
CNC(=O)C[C@H]1CC[C@@H]2[C@@H](COc3ccc(NC(=O)c4cnccn4)cc3C(=O)N2C)O1	.	8	.	.	.	.	.	.
Cc1cc2c(cc1C)NC(=O)CC(c1ccccc1)=N2	.	-97	.	.	.	16	.	.
C=CCN=C1NN=C(c2ccc3c(c2)OCCO3)CS1	-4	?	7	47*	3	-17	83*	79*
O=C(O)c1ccc(COc2ccc3ccccc3c2)o1	81*	-108	89*	67*	55*	16	75*	30*
c1ccc(-c2ccc(-c3ccccn3)nn2)nc1	71*	.	83*	28*	89*	.	54*	36*
SMILES	SENP8 block-1	LGR2 inh	SENP6 inh	HSP90 inh	SENP7 block	SENP8 block-2	HSP90 confirm	FLuc counter
C[C@H](CO)N1C[C@H](C)[C@H](CN(C)Cc2ccccc2)Oc2ccc(NS(=O)(=O)c3cccs3)cc2C1=O	.	-24	.	.	.	.	.	.
Cc1nnc(N/N=C/c2c(Cl)cccc2Cl)n1N	3	-1	-14	19*	4	15	-7	-11
CCCNC(=O)C[C@H]1C[C@H]2c3cc(NC(=O)Nc4ccc(F)cc4)ccc3O[C@H]2[C@H](CO)O1	.	-15	.	.	.	.	.	.
COCCn1c(C)cc(/C=C2/NC(=O)N(c3cccc(Cl)c3)C2=O)c1C	-9	12	5	10	4	-246	.	.
O=C(/C=C/c1ccccc1)C1C(=O)c2ccccc2C1=O	3	-1	20	0	23	11	.	.
CCC(=O)N1CCc2cc(S(=O)(=O)N(CC)c3cccc(C)c3)ccc21	-4	.	-13	62*	2	20	-4	-6
C[C@H]1CN([C@@H](C)CO)S(=O)(=O)c2ccc(-c3ccc(F)cc3)cc2O[C@H]1CN(C)C(=O)C1CCCCC1	.	15	.	.	.	.	.	.
C[C@@H]1CN([C@H](C)CO)C(=O)Cc2cc(NS(=O)(=O)c3ccc(Cl)cc3)ccc2O[C@H]1CN(C)Cc1ccc(C(=O)O)cc1	.	-1	.	.	.	.	.	.
COc1cc(NCCCC(C)N)c2ncccc2c1 (stereo not drawn)	.	.	.	23*	.	57*	5	-6
Cc1ccc2c(c1)N(CC(=O)Nc1ccccc1F)C(=O)CO2	-2	-3	-2	22*	0	2	-3	-7
Cc1c(-c2nc(-c3ccc(C(F)(F)F)cc3)no2)n(C)oc1=O	3	-45	18	18*	4	-298	74*	-10
COc1ccc(C2=NN(c3ccccc3)C(=O)/C2=C\c2ccc(O)c(OC)c2)cc1	1	-21	17	25*	16	55*	-10	-5
COc1ccc2c3c(n(C)c2c1)[C@H](CO)N(Cc1ccccc1Cl)CC31CCN(C(C)=O)CC1	.	1	.	.	.	.	.	.
CN(C)CCCn1c(N)c(C#N)c2nc3ccccc3nc21	12	12	37	47*	37	-382	-7	-10
CCOC(=O)C1=C(C)NC2=C(C(=O)CC(c3ccc(OC)c(OC)c3)C2)C1c1ccc(C)o1 (stereo not drawn)	-4	.	1	-3	-9	-120	.	.
COc1ccc(C(O)C2c3c(cc4c(c3OC)OCO4)CCN2C)c(CO)c1OC (stereo not drawn)	.	-1	.	.	.	-18	.	.
CS(=O)(=O)N1CC2(C1)[C@H](c1ccccc1)[C@@H](CO)N2Cc1ccccn1	.	-3	.	.	.	.	.	.
CO[C@@H]1CN(C)C(=O)c2ccc(NC(=O)Nc3cccc(Cl)c3)cc2OC[C@@H](C)NC[C@H]1C	.	9	.	.	.	.	.	.
Cc1ccc(N2CCN(C3=NC(=O)/C(=C\c4cn[nH]c4-c4ccccc4)S3)CC2)cc1	-9	20	8	4	4	17	.	.
Cc1cccnc1NC(=O)CN1C(=O)COc2ccc(Cl)cc21	5	-6	2	18*	6	-4	3	-3

Compound activity (PubChem)
